# Screening data as filed in PubChem BioAssay.
# BAZ2B inh: BAZ2B (human) inhibition. 4.4% of 360,000 active. AlphaScreen BAZ2B-H3K14Ac peptide displacement. Potency, µM (series often up to 114 µM), for inactives: at the highest dose activity change, negative = inhibition, usual class: inhibitors. AID 504333. Q9UIF8; further: on the % scale 0 is the no-effect control and ±100 the full control effect; nearly all actives have a fitted effect of over 60% in size
#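 Complex of BAZ2B and biotin-H3K14Ac (50 nM apiece) forms over 30 min at RT, then faces library compounds up to 110 uM for another 30 min; AlphaScreen beads added, 20 min dark incubation, luminescence read.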
# JMJD2A Tudor: blocks the human JMJD2A Tudor domain | Potency, µM (highest dose often 114 µM), inactives show at the highest dose activity change, negative = inhibition, usual class: inhibitors | O75164 | 4.4% of 390,000 active | AID 504339 | AlphaScreen JMJD2A-Tudor / H3K4me3 peptide binding; further: on the % scale 0 is the no-effect control and ±100 the full control effect; nearly all actives have a fitted effect of over 50% in size
# Sfp PPTase inh: blocks B. subtilis Sfp PPTase activity | Q9F4F7 | Biochemical Sfp PPTase activity, qHTS | Potency, µM, inactives show largest response in the series, negative = inhibition, actives largely listed as inhibitors | 3.5% of 310,000 active;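 further: the enzyme is Sfp with the accession as filed and its product quenches rhodamine fluorescence; 0% = enzyme reaction without inhibitor and -100% = no enzyme wells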
#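 Fluorescence-quenching assay with 15 nM Sfp, 5 uM rhodamine-CoA and 12.5 uM BHQ-2-labelled ybbR peptide in pH 7.6 Hepes/MgCl2 buffer. Enzyme was pre-incubated with compound for 15 min at room temperature. Rate was taken from the 30-min fluorescence change (525/598 nm).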
# HP1b binding inh: HP1-beta chromodomain-methylated histone interaction inhibition; AlphaScreen HP1-beta / biotin-H3K9me3 peptide binding; 0.56% of 390,000 active; Potency, µM (titrated, usually from 114 µM), inactives show at the highest dose activity change, negative = inhibition, actives largely listed as inhibitors; P83916; AID 540317; further: nearly all actives have a fitted effect of over 70% in size
# Target sequence (P83916 whole entry, looked up): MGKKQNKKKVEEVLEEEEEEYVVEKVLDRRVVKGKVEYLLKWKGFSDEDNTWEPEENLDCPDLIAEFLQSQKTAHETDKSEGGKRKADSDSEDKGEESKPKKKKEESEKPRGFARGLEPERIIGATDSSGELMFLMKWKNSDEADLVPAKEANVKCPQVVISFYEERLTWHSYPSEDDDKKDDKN
#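 HP1-beta protein (50 nM final) preincubated 30 min at room temperature with biotinylated H3(1-18)K9me3 peptide (50 nM) in PBS pH 7.4, 0.01% Tween-20, then compound added for 30 min. AlphaScreen streptavidin donor/nickel chelate acceptor beads (10 ug/mL final), 30 min dark, luminescence read.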
# PLK1 PBD block: inhibitors of human PLK1 polo-box domain binding | P53350 | Plk1 PBD binding of FITC phosphopeptide, fluorescence polarization | Potency, µM, for the others: max response, negative = inhibition, actives largely listed as inhibitors | 2.8% of 360,000 active | AID 720504; further: series mostly up to about 57 µM; on the % scale 0 is the no-effect control and ±100 the full control effect; nearly all actives have a fitted effect of over 65% in size
# G9a block: inhibitors of human histone lysine methyltransferase G9a; AID 504332; 8.8% of 350,000 active; Potency, µM (doses to about 102 µM), inactives show top-dose activity, negative = inhibition, most hits filed as inhibitors; G9a H3K9 monomethylation, AlphaScreen, 2 h; Q96KQ7; further: on the % scale 0 is the no-effect control and ±100 the full control effect; nearly all actives have a fitted effect of over 75% in size
# Target sequence (Q96KQ7 913-1193 limits assumed): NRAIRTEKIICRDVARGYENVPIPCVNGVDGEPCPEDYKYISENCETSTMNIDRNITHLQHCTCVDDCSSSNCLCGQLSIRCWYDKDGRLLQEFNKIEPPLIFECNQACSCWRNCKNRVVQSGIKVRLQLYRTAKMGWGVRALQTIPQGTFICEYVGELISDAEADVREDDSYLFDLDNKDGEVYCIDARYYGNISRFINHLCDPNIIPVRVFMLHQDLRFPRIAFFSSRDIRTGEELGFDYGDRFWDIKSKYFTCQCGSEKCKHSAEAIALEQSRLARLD
#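 G9a (20 nM) preincubated 15 min RT with compounds, then 500 nM biotinylated H3K9 peptide and 20 uM SAM added; 2 h RT reaction. Monomethyl-H3K9 product detected by AlphaScreen with anti-H3K9me1 antibody, streptavidin donor and anti-rabbit IgG acceptor beads.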
# The depositor's hits bear a star; ? = inconclusive; . = not tested or not shown; [ ] = dose if it differs, or a comment. This is a sample that favours compounds with a hit; in the whole collection about 12% have one here. The call rests on the fitted dose curve; in most records, active means well fitted curve in the direction sought with a large enough effect; inconclusive means small, poorly fitted or top-dose-only effect, or another doubt; inactive means no such curve, though single readings can be large; an effect the other way counts as inactive or inconclusive. Potency means the concentration at half of the fitted maximal effect.
SMILES,BAZ2B inh,JMJD2A Tudor,Sfp PPTase inh,HP1b binding inh,PLK1 PBD block,G9a block
O=C(CSc1nc(=O)n(CCCN2CCOCC2)c2c1CCCC2)Nc1ccc(Cl)cc1,-5%,-14%,.,0%,1%,-11%
CCc1ccc(C(=O)Cn2ccsc2=N)cc1,?,-23%,9%,5%,-10%,50µM*
Cc1ccc(C(=O)OCC(=O)N2CCOCC2)cc1,4%,-10%,17%,-8%,2%,18%
CCC1(c2ccccc2)NC(=S)N(c2ccc(C)cc2)N1 (stereo unspecified),-37%,-35%,50µM*,37%,-16%,?
O=C1c2ccccc2N2C(=O)c3ccccc3C2N1Cc1ccco1 (stereo unspecified),?,-16%,50µM*,15%,-5%,?
COC(=O)C1=C2SC(C)C(=O)N2C(N)=C(C#N)C1c1cc(OC)c(OC)c(OC)c1 (stereo unspecified),-7%,0%,35µM*,33%,-9%,?
CCOC(=O)C1=C(C)NC2=C(C(=O)c3ccccc32)C1c1ccc([N+](=O)[O-])o1 (stereo unspecified),11µM*,22µM*,35µM*,50µM*,-22%,.
COc1ccccc1/C=C/C=N/N1CCN(c2ccccn2)CC1,50µM*,?,-18%,?,0%,23%[0.501 µM]
Cc1ccc(S(=O)(=O)CCC(=O)Oc2ccc3c(C)cc(=O)oc3c2)cc1,-1%,?,.,15%,?,50µM*
O=C(Oc1ccc(Cl)cc1)c1ccc(N2CCOCC2)c([N+](=O)[O-])c1,?,?,-4%,-21%,-3%,?
Cc1nc(NN)c2c3c(sc2n1)COC(C)(C)C3,-10%,-23%,56µM*,8%,2%,-7%[2.33 µM]
COCCN(C(=O)c1cc2c(s1)CCCCC2)c1c(N)n(CC(C)C)c(=O)[nH]c1=O,38%,-12%,.,52%,-6%,1%[59 µM]
CN1C(=O)/C(=N/OC(=O)c2ccccc2)c2ccccc21,-2%,-11%,-9%,41%,12µM*,?
COc1ccccc1/C=C/C=N/n1c(-c2cc(C)[nH]n2)n[nH]c1=S,?,7.9µM*,-21%,-30%,-16%,1.6µM*
COC(=O)C1(C)C=C2C(=C(c3ccccc3)C(=O)C2C)CN1 (stereo unspecified),.,.,17%,.,.,.
Cc1nn(Cc2ccc(Cl)cc2)c(C)c1NC(=O)CSc1nc2c(c(C(F)(F)F)n1)CCc1ccccc1-2,6%,-29%,35µM*,3%,-18%,15%[0.501 µM]
O=C1CN(CC(=O)N2CCCCC2)c2ccccc2O1,-22%,-14%,-4%,8%,-24%,?
O=C(c1ccc2c(c1)CCN2S(=O)(=O)c1ccc(Cl)cc1)N1CCN(c2ccccc2)CC1,?,-28%,.,10%,.,?
CC(c1n[nH]c(=S)n1-c1ccc(Cl)cc1)N(C)C (stereo unspecified),-11%,7.9µM*,-26%,-19%,-11%,8.9µM*
O=C(COc1ccc(Cl)cc1Cl)NNC(=S)Nc1ccc(F)cc1,-3%,-24%,25%,-12%,-25%,11µM*
Cc1oc(C(=O)O)cc1COc1ccc2c3c(c(=O)oc2c1C)CCCC3,2%,.,14%,.,.,-5%[59 µM]
COc1cc(/C=C2/C(=N)N3C=CSC3=NC2=O)ccc1OCCCOc1ccccc1C,4%,5%,-18%,8%,4%,-13%[0.501 µM]
CC[n+]1c(/C=C/N(C)c2ccccc2)oc2ccc(F)cc21,-32%,79µM*,50µM*,-3%,?,8.9µM*
[S-]c1nnc(-c2ccc(Br)cc2)n1-c1ccccc1.[Zn+2],79µM*,50µM*,5%,21%,-7%,-5%[0.501 µM]
COc1ccc(CCNCC(O)c2ccccc2)cc1 (stereo unspecified),56µM*,5µM*,-16%,-4%,-3%,14µM*
SMILES,BAZ2B inh,JMJD2A Tudor,Sfp PPTase inh,HP1b binding inh,PLK1 PBD block,G9a block
CCc1sc(C(=O)Nc2cc(S(=O)(=O)N3CCOCC3)ccc2OC)cc1C,9%,-12%,.,57%,-2%,-23%[59 µM]
Cc1cc(C)n(-c2ccc(C)c(Cl)c2)n1,11%,18%,8%,52%,-5%,15%[59 µM]
Cc1cccc(CN2CCN(C3CN(Cc4cn(Cc5ccc(F)cc5)nn4)S(=O)(=O)C3)CC2)c1 (stereo unspecified),.,.,.,.,-13%,.
O=C(c1cnccn1)N1CCC2(CCCN(c3ccc(-c4ccccc4)cc3)C2)CC1,.,.,-8%,.,.,-1%[12.7 µM]
COc1ccccc1NC(=O)CSCc1cc(=O)c2cccc(Cl)c2[nH]1,2%,3%,.,27%[57 µM],.,-5%[59 µM]
Cc1ccc(OCC(=O)N2CCC(N3CCCCCC3)CC2)cc1,56µM*,6.3µM*,-4%,-46%,0%,?
S=c1[nH]nc(-c2ccccc2)n1/N=C/c1ccc(Cl)cc1,-30%,?,2%,11%,-23%,2.5µM*
Cc1cc(C)c(NC(=S)N(CCN(C)C)Cc2cccs2)c(C)c1,-36%,-29%,-15%,19%,-5%,-4%[59 µM]
Cc1ccccc1OCCn1c(S(=O)(=O)O)nc2c(N)ncnc21,-12%,-4%,18%,23%,1%,13%[2.33 µM]
Clc1ccc(CCNc2nc3cc(Cl)c(Cl)cc3n3cnnc23)cc1,1%,-10%,.,12%,.,9%[59 µM]
COc1ccc(SCC(Cc2ccccc2)N2CCN(CC(C)C)CCC2=O)cc1 (stereo unspecified),.,136%,-22%,181%,.,.
N[C@H](Cc1cc(I)c(Oc2ccc(O)c(I)c2)c(I)c1)C(=O)O,.,.,33%,.,.,41%[21.5 µM]
O=c1c2nc(Br)n([C@@H]3O[C@@H]4CO[P@@](O)(=S)O[C@H]4[C@H]3O)c2nc2[nH]c(-c3ccccc3)cn12,.,.,-1%,.,.,.
Cc1ccc2nc(COC(=O)CNC(=O)c3ccccc3)cn2c1,-4%,-14%,.,9%,-5%,-36%
CC(=O)OCC1(C)CN(c2ccccc2)NC1=O (stereo unspecified),-22%,-9%,-46%,16%,-21%,14µM*
COc1cc2ccccc2cc1C(=O)N1CCN(c2nc3c(F)cc(F)cc3s2)CC1,-23%,-30%,.,3%,.,-12%[59 µM]
O=S(=O)(c1ccc2c(c1)OCCO2)N1CCN(S(=O)(=O)c2cccc[n+]2[O-])CC1,.,-3%,.,.,.,.
COc1ccccc1/C=C/C=N/NC(=O)CCC1C(=O)NN=C1C (stereo unspecified),3%,-35%,6%,9%,27µM*,-1%
COc1ccc(Cl)cc1NC(=O)Cn1c(=O)n(Cc2cccs2)c(=O)c2cccnc21,1%,-17%,.,9%,.,13%[59 µM]
